Reference: PubChem BioAssay (Tox21)
Where “and” joins values, the source holds several entries; their conditions need not be identical. Equal values may be shown once. Some structures have more than one record in an assay (separate samples or runs), and their calls can disagree. Calls of active or inactive are those of the source. Unless noted, calls follow the shape of the dose curve; as a rule, active = well fitted curve in the direction sought with a large enough effect in the repeat runs; inconclusive = weak or mixed curves; inactive = no such curve, though single readings can be large; an effect the other way counts as inactive or inconclusive.

How the values were obtained:
[1] = qHTS assay to identify small molecule antagonists of the thyroid receptor (TR) signaling pathway - cell viability counter screen (AID 743064); also: nearly all actives have a fitted effect of over 50% in size; also: potency is read from the fitted curve at half-maximal effect
Method in brief: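 CellTiter-Fluor readout, 30 min at 37 °C/5% CO2, following 23.5 h incubation of GH3.TRE-Luc cells with test compound and 1 nM T3 (final).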

[2] = qHTS assay to identify small molecule antagonists of the estrogen receptor alpha (ER-alpha) signaling pathway - cell viability counter screen (AID 743074; calls by dose curve; also: nearly all actives have a fitted effect of over 45% in size; also: potency is read from the fitted curve at half-maximal effect)
[3] = qHTS assay to identify small molecule antagonists of the estrogen receptor alpha (ER-alpha) signaling pathway using the BG1 cell line - cell viability counter screen (AID 743081);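 also: compound given together with 17beta-estradiol as the ER stimulus; nearly all actives have a fitted effect of over 45% in size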; also: potency is read from the fitted curve at half-maximal effect
[4] = target: Aromatase (Homo sapiens) (UniProt P11511); assay: qHTS assay to identify aromatase inhibitors (AID 743083); also: nearly all actives have a fitted effect of over 55% in size; also: potency is read from the fitted curve at half-maximal effect
[5] = system: thyroid hormone receptor (rat, GH3 cells); assay: qHTS assay to identify small molecule agonists of the thyroid receptor (TR) signaling pathway (AID 743066; calls by dose curve)
[6] = target: Estrogen receptor (Homo sapiens) (UniProt P03372); assay: qHTS assay to identify small molecule antagonists of the estrogen receptor alpha (ER-alpha) signaling pathway (AID 743069; active = well fitted curve in the direction sought with a large enough effect in the signal ratio in the repeat runs, not every such curve was filed as active; inconclusive = weak or mixed curves, or effect the other way; inactive = no such curve, though single readings can be large or run the other way; the % refers to the signal ratio; also: potency is read from the fitted curve at half-maximal effect)
Method in brief: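 Fluorescence intensity from a beta-lactamase FRET substrate served as the read-out. Cells: HEK293 with stably integrated ER-alpha-UAS-bla reporter. Agonist 17beta-estradiol was co-added with compounds; incubation 18 hr at 37C, substrate 2 hr at room temperature.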

[7] = target: Estrogen receptor (Homo sapiens) (UniProt P03372); assay: qHTS assay to identify small molecule agonists of the estrogen receptor alpha (ER-alpha) signaling pathway (AID 743075; calls by dose curve; also: potency is read from the fitted curve at half-maximal effect); conditions: HEK293 ER-alpha-UAS-bla, beta-lactamase FRET ratio, 18 h; activation: at 70.1 µM (top of the series)
[8] = target: Estrogen receptor (Homo sapiens) (UniProt P03372); assay: qHTS assay to identify small molecule agonists of the estrogen receptor alpha (ER-alpha) signaling pathway using the BG1 cell line (AID 743079); conditions: BG1Luc4E2 cells, ERE-luciferase agonist, 22 h; also: nearly all actives have a fitted effect of over 20% in size; also: potency is read from the fitted curve at half-maximal effect
[9] = qHTS assay to identify small molecule antagonists of the estrogen receptor alpha (ER-alpha) signaling pathway using the BG1 cell line (AID 743080; calls by dose curve;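 also: BG1 cells stimulated with 17beta-estradiol alongside compound; nearly all actives have a fitted effect of over 25% in size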; also: potency is read from the fitted curve at half-maximal effect)
Method in brief: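 After 5 days in phenol-red-free 10% charcoal-stripped FBS medium, BG1-Luc-4E2 cells were seeded, left 24 h at 37 C, co-treated with compounds and 17beta-estradiol for 21.5 h, then assayed for viability and luciferase.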

[10] = qHTS assay to identify small molecule antagonists of the thyroid receptor (TR) signaling pathway (AID 743065); also: nearly all actives have a fitted effect of over 55% in size; also: potency is read from the fitted curve at half-maximal effect
Method in brief: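 Antagonism measured as loss of luciferase signal in GH3 cells stably carrying a TRE-luciferase reporter, co-treated with compound and T3 (1 nM final) for 23.5 h at 37 C. Viability was read in the same well by CellTiter-Fluor.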
% is scaled to controls: 0 for no effect and ±100 for the full control effect.

Aromatase (Homo sapiens), sequence (P11511 whole entry, looked up): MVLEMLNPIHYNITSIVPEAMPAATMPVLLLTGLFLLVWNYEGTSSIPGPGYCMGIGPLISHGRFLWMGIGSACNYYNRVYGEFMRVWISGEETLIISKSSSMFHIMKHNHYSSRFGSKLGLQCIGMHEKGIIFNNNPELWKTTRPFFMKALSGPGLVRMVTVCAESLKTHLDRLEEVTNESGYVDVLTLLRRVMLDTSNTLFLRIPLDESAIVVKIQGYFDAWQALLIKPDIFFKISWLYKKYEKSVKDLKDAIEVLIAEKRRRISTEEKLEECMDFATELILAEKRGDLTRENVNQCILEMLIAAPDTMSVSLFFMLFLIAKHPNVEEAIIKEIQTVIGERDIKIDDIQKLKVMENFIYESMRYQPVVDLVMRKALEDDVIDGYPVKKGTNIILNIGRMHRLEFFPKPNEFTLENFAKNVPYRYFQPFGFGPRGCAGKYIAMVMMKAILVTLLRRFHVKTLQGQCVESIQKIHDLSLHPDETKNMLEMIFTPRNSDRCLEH
Estrogen receptor (Homo sapiens), sequence (P03372 whole entry, looked up): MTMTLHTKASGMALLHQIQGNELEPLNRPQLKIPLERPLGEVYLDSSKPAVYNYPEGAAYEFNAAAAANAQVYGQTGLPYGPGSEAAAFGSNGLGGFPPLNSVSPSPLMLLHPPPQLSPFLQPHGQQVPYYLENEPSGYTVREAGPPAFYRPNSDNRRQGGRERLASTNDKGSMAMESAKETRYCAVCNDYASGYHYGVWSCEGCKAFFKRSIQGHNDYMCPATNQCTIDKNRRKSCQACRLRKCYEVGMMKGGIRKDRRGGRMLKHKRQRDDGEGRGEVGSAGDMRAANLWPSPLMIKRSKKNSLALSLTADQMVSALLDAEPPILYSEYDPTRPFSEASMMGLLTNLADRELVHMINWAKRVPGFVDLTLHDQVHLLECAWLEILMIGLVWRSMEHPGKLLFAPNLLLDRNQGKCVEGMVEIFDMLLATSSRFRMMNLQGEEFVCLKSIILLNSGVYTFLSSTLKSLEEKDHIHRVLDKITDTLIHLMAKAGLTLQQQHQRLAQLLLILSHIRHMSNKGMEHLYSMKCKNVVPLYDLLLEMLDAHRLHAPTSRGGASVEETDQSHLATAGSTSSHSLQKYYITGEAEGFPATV

CCC1OCC(COc2ccc(Oc3ccccc3)cc2)O1 (stereo unspecified)
inactive: Potency [1] | Potency [2] | Potency [3] | Potency [4]

Oc1ccc2c(c1)-c1ccccc1C2
inactive: Potency [1] | Potency [5] | Potency [2] | Potency [3]

Cc1cccc(CN2CCN(C(c3ccccc3)c3ccc(Cl)cc3)CC2)c1 (stereo unspecified)
inactive: Potency [6] | Potency [2] | Potency [7] | activation ([8]; at 32.5 µM (top of the series)) -3.05% | Potency [9] | Potency [3] | Potency [4]
active: Potency [1] 12.7 µM

O=C1Cc2cc(CCN3CCN(c4nsc5ccccc45)CC3)c(Cl)cc2N1
inactive: Potency [2] | Potency [7] | activation ([8]; at 70.3 µM (top of the series)) 1.77% and -23.7% | Potency [9] | Potency [3] | Potency [4]
inactive and 16.8 µM (active): Potency [1]

O=C1CCCCCN1SSN1CCCCCC1=O
inactive: Potency [5] | Potency [2] | Potency [7] | activation ([8]; at 70.3 µM (top of the series)) -12.6% | Potency [9] | Potency [3]
active: Potency [10] 27.3 µM

O=C1CCCc2c1cc1ccc3cccc4ccc2c1c34
inactive: Potency [1] | Potency [2] | Potency [3] | Potency [4]
active: Potency [8] 3.9 µM

CCCCCCCCCCCCCCCC[N+](C)(C)CCN(Cc1ccc(OC)cc1)c1ncccn1
active: Potency [1] 11.4 µM | Potency [4] 12.7 µM
inactive: Potency [6] | Potency [7] | activation ([8]; at 32.5 µM (top of the series)) -16.9% | Potency [3]

Cc1c(C)c2c(c(C)c1O)CCC(C)(COc1ccc(CC3SC(=O)NC3=O)cc1)O2 (stereo unspecified)
inactive: Potency [5] | Potency [2] | Potency [7] | Potency [3]
active: Potency [10] 13.3 µM and 24.3 µM | Potency [9] 23.7 µM | Potency [4] 29.8 µM and 61.1 µM

[Cl][Au]([Cl])[Cl]
active: Potency [1] 3.86 µM | Potency [4] 24.3 µM

CCCC(=O)OC[C@@H](OC(=O)CCC)[C@@H](OC(=O)CCC)[C@H](Cn1c2nc(=O)[nH]c(=O)c-2nc2cc(C)c(C)cc21)OC(=O)CCC
inactive: Potency [5] | Potency [2] | Potency [7] | Potency [4]
active: Potency [10] 21.1 µM | Potency [9] 29.8 µM

CCCCCCCC[N+](CCCCCCCC)(CCCCCCCC)CCCCCCCC
active: Potency [1] 3.43 µM | Potency [6] 38.8 µM [cytotoxic] | Potency [2] 15.5 µM | Potency [9] 1.72 µM | Potency [3] 24.3 µM | Potency [4] 2.16 µM

CCCCC(CC)COC(=O)c1ccccc1C(=O)O (stereo unspecified)
inactive: Potency [1] | Potency [5]

CCN(CC)CCNC(=O)c1c(C)[nH]c(/C=C2\C(=O)Nc3ccc(F)cc32)c1C
inactive: Potency [2]
active: Potency [1] 26.6 µM | Potency [3] 9.44 µM

CC(C)CCCCCCCCCCCCCCC(=O)O
inactive: Potency [1] | Potency [5] | Potency [2] | Potency [3] | Potency [4]

N=C1C=CC(=C(c2ccc(N)cc2)c2ccc(N)cc2)C=C1
active: Potency [1] 9.69 µM | Potency [2] 1.38 µM | Potency [3] 13.7 µM | Potency [4] 4.86 µM

CCCCc1oc2ccc(NS(C)(=O)=O)cc2c1C(=O)c1ccc(OCCCN(CCCC)CCCC)cc1
active: Potency [1] 10.6 µM | Potency [10] 11.9 µM | Potency [4] 29.8 µM

Cc1ccc(O)c(C(C)(C)C)c1
17.2 µM (active) and inactive: Potency [1]
15.3 µM (active) and inactive: Potency [4]
61 µM (active) and inactive: Potency [3]
inactive: Potency [5]

N/C(=N\N=C\c1ccc(Cl)cc1)N/N=C/c1ccc(Cl)cc1
inactive: Potency [5] | Potency [6] | Potency [2] | Potency [7] | activation ([8]; at 70.3 µM (top of the series)) -3.33% | Potency [9] | Potency [3] | Potency [4]
active: Potency [10] 29.8 µM

COc1cccc(N)c1
inactive: Potency [1] | Potency [5] | Potency [2] | Potency [3]

CCCCCOC(=O)CCCC
inactive: Potency [10] | Potency [5] | Potency [6] | Potency [2] | Potency [7] | activation ([8]; at 70.3 µM (top of the series)) -1.52% | Potency [9] | Potency [3] | Potency [4]

O=C1C=CC(=O)N1
active: Potency [1] 9.95 µM | Potency [2] 56.4 µM | Potency [4] 8.86 µM
inactive: Potency [7] | activation ([8]; at 95 µM (top of the series)) -8.49%

CCCCCCCCCCCCCCCCCC[N+](C)(C)C
active: Potency [1] 12.2 µM | Potency [2] 43.8 µM | Potency [4] 21.8 µM

CCCCCCCCOC(=O)c1ccc(O)cc1
inactive: Potency [5] | Potency [2] | Potency [9] | Potency [3]
active: Potency [1] 61.1 µM | Potency [7] 61.4 µM [inconclusive] and 43.7 µM [activator] | Potency [8] 7.67 µM and 17.2 µM | Potency [4] 21.6 µM and 54.5 µM

COc1ccc(C(=O)/C(Br)=C\C(=O)O)cc1
inactive: Potency [5] | Potency [2] | Potency [7] | activation ([8]; at 70.3 µM (top of the series)) 0.472% | Potency [3]
active: Potency [1] 21.7 µM | Potency [4] 48.6 µM

O=[N+]([O-])c1cc(Cl)c(Cl)c(Cl)c1Cl
inactive: Potency [5] | Potency [2] | Potency [3]
active: Potency [10] 60.9 µM

C=C(C)C(=O)OCC(O)COc1ccc(C(C)(C)c2ccc(OCC(O)COC(=O)C(=C)C)cc2)cc1 (stereo unspecified)
active: Potency [10] 61.1 µM | Potency [2] 43.6 µM | Potency [4] 30.6 µM
inactive: Potency [5] | Potency [7]

CC[C@@]1(O)C(=O)OCc2c1cc1n(c2=O)Cc2cc3c(CN(C)C)c(O)ccc3nc2-1
inactive: Potency [5] | Potency [2] | Potency [7]
active: Potency [10] 2.37 µM | Potency [6] 12 µM [inconclusive] | Potency [9] 7.5 µM | Potency [4] 5.31 µM

Cc1ccc(-n2nc(C(C)(C)C)cc2NC(=O)Nc2ccc(OCCN3CCOCC3)c3ccccc23)cc1
active: Potency [6] 13.4 µM [inconclusive]
inactive: Potency [1] | Potency [5] | Potency [2] | Potency [7] | Potency [9] | Potency [3] | Potency [4]

Oc1ccc2cc(SSc3ccc4cc(O)ccc4c3)ccc2c1
inactive and 61.1 µM (active): Potency [1]
inactive: Potency [5] | Potency [2] | Potency [3]

CCCC1O[C@@H]2C[C@H]3[C@@H]4CCC5=CC(=O)C=C[C@]5(C)[C@H]4[C@@H](O)C[C@]3(C)[C@]2(C(=O)CO)O1 (stereo partly specified)
inactive: Potency [1] | Potency [5] | Potency [2] | Potency [3] | Potency [4]

Cc1ccc2oc(CN(Cc3ccccc3)C(=O)Nc3c(F)cc(F)cc3F)c(-c3ccc(Cl)cc3)c2c1
inactive: Potency [1] | Potency [5] | Potency [6] | Potency [2] | Potency [7] | activation ([8]; at 70.3 µM (top of the series)) -12.5% | Potency [9] | Potency [3]

O=C1c2c(O)ccc(Nc3ccc(CCO)cc3)c2C(=O)c2c([N+](=O)[O-])ccc(O)c21
active: Potency [1] 61.1 µM
inactive: Potency [5] | Potency [2] | Potency [7] | activation ([8]; at 70.3 µM (top of the series)) -6.57% | Potency [9]

CCc1oc2ccccc2c1C(=O)c1cc(Br)c(O)c(Br)c1
inactive: Potency [5] | Potency [2] | Potency [7] | activation ([8]; at 70.3 µM (top of the series)) -23.9% | Potency [9] | Potency [3] | Potency [4]
active: Potency [10] 26.6 µM | Potency [6] 10.7 µM [inconclusive]

CCCCCCCCCCCCCC[P+](CCCC)(CCCC)CCCC (tested in a mixture with another compound)
active: Potency [1] 4.35 µM | Potency [3] 15.4 µM | Potency [4] 4.35 µM

Cc1onc(-c2c(Cl)cccc2Cl)c1C(=O)N[C@@H]1C(=O)N2[C@@H]1SC(C)(C)[C@@H]2C(=O)O
inactive: Potency [1] | Potency [5] | Potency [2] | Potency [3] | Potency [4]

N#CSc1ccc(N)c([N+](=O)[O-])c1
inactive: Potency [5] | Potency [2] | Potency [7] | activation ([8]; at 95 µM (top of the series)) -0.741%
active: Potency [1] 54.8 µM | Potency [6] 27.7 µM [inconclusive] | Potency [3] 54.8 µM | Potency [4] 27.5 µM

Cc1onc(-c2ccccc2Cl)c1C(=O)N[C@@H]1C(=O)N2[C@@H]1SC(C)(C)[C@@H]2C(=O)O
inactive: activation ([8]; at 32.5 µM (top of the series)) -4.31%
